Results: PubChem BioAssay (EPA / NIEHS)
Some structures have more than one record in an assay (separate samples or runs), and their calls can disagree. Calls of active or inactive are those of the source. The calls were made as follows: active = hit-call score of the fitted dose curve at least 0.9, where 1 is the maximum; inactive = score below 0.9.

How the values were obtained:
[1] = ATG_ISRE_CIS: Attagene CIS-FACTORIAL HepG2 Assay for human Interferon Regulatory Factor 1 (IRF1) binding to an Interferon-Stimulated Response Element (ISRE) (AID 2282948); details: HepG2 ISRE cis-reporter (Attagene), mRNA transcription readout; actives raise or lower the signal
Summary of the method: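 Uses HepG2 liver cells transfected with cis-regulated reporters and measures mRNA 24 h post-dosing through RT-PCR, primer-extension labelling and capillary electrophoresis, with DMSO as negative control.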

[2] = ATG_M_32_CIS: Attagene CIS-FACTORIAL HepG2 Assay for M32 Transcription Factor (Internal Marker) (AID 2282949); details: HepG2 Attagene cis-factorial M32 reporter, mRNA; actives raise or lower the signal;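 also: background control marker of the multiplexed CIS panel rather than a real target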
Summary of the method: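 Transient MRTU transfection of HepG2; 24 h compound treatment; TriZol RNA, oligo(dT) RT, reporter PCR, 6-FAM primer extension, HpaI cut, CE. Gain/loss of signal vs DMSO.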

[3] = ATG_M_06_CIS: Attagene CIS-FACTORIAL HepG2 Assay for M06 Transcription Factor (Internal Marker) (AID 2282950); details: HepG2 Attagene CIS-FACTORIAL M06 internal marker reporter; actives raise or lower the signal
Summary of the method: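 HepG2 cells transiently transfected with cis-regulated multiple reporter transcription units were exposed to chemical for 24 h; reporter mRNA was quantified by RT-PCR, 6-FAM primer labelling, HpaI digestion and capillary electrophoresis, fitted bidirectionally against DMSO.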

[4] = target: Hypoxia-inducible factor 1-alpha (Homo sapiens) (UniProt Q16665); test: ATG_HIF1a_CIS: Attagene CIS-FACTORIAL HepG2 Assay for human Hypoxia Inducible Factor 1 (HIF1A) (AID 2282951); details: HepG2 Attagene cis-factorial HIF1a reporter transcription; actives raise or lower the signal
Sequence of Hypoxia-inducible factor 1-alpha (Homo sapiens) (Q16665 whole entry, looked up): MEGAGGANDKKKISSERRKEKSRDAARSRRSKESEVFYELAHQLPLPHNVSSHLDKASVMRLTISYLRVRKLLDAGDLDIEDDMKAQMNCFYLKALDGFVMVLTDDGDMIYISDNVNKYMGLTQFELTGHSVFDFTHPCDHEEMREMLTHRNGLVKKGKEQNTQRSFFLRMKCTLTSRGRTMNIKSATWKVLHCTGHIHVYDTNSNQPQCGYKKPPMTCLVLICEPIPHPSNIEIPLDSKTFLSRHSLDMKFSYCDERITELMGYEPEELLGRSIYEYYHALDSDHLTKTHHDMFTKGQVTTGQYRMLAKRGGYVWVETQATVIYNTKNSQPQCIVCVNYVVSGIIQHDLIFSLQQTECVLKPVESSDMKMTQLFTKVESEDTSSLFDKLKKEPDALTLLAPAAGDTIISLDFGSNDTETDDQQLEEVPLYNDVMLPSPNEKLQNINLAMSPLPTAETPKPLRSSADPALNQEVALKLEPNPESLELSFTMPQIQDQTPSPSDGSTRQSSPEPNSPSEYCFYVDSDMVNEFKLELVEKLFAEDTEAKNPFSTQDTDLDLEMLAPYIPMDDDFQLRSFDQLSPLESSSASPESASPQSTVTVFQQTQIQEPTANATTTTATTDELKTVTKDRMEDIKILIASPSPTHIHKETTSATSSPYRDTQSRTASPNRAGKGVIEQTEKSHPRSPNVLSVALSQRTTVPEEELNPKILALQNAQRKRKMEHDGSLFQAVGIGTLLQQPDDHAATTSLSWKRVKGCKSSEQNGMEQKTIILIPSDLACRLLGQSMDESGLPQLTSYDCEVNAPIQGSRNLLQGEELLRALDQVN
Summary of the method: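 HepG2 cells transiently transfected with multiple cis-regulated reporter transcription units measure endogenous transcription factor activity. After 24 h exposure, reporter mRNA is quantified by RT-PCR with 6-FAM labelling, HpaI digestion and capillary electrophoresis. Bidirectional fitting against DMSO.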

[5] = target: Hepatocyte nuclear factor 6 (Homo sapiens) (UniProt Q9UBC0); test: ATG_HNF6_CIS: Attagene CIS-FACTORIAL HepG2 Assay for human Hepatocyte Nuclear Factor 6 (HNF6) (AID 2282952); details: HepG2 Attagene cis-factorial HNF6 reporter transcription; actives raise or lower the signal
Sequence of Hepatocyte nuclear factor 6 (Homo sapiens) (Q9UBC0 whole entry, looked up, the tested form may be a part): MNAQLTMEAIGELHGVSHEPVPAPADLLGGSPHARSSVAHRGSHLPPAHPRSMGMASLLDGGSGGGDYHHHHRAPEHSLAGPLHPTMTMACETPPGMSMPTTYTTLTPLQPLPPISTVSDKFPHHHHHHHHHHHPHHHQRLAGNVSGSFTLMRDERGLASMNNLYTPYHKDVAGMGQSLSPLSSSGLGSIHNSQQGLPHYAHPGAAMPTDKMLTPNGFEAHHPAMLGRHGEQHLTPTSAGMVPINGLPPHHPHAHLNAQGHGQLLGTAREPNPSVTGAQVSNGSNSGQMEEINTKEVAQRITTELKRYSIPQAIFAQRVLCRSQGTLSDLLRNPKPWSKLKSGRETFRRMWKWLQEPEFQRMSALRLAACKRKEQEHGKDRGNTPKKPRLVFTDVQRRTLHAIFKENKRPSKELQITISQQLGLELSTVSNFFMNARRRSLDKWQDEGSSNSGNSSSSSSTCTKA
Summary of the method: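 Using cis-element reporters in HepG2 liver cells, the assay tracks endogenous factor-driven transcription 24 h post-dosing. Signal comes from 6-FAM-labelled, HpaI-digested RT-PCR fragments, with gain or loss scored against DMSO.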

[6] = target: Heat shock factor protein 1 (Homo sapiens) (UniProt Q00613); test: ATG_HSE_CIS: Attagene CIS-FACTORIAL HepG2 Assay for human Heat Shock Transcription Factor 1 (HSE) (AID 2282953); details: HepG2 HSE cis-reporter, Attagene RNA transcription; actives raise or lower the signal
Sequence of Heat shock factor protein 1 (Homo sapiens) (Q00613 whole entry, looked up): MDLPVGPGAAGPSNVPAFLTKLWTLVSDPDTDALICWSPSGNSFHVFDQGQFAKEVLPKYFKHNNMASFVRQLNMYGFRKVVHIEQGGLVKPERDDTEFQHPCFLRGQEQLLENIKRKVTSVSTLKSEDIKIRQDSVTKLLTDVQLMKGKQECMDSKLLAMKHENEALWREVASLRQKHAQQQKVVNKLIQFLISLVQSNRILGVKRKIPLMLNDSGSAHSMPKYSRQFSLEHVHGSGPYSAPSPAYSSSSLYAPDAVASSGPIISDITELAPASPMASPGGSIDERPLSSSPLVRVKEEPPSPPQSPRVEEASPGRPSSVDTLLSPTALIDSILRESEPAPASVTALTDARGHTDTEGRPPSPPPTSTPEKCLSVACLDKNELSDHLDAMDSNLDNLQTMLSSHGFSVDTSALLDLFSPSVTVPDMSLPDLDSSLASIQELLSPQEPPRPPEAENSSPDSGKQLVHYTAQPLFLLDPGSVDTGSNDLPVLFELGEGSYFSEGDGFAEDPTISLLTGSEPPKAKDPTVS
Summary of the method: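 HepG2 cells transiently transfected with multiple reporter transcription units under cis-regulatory promoter control, measuring endogenous transcription factor activity. After 24 h chemical exposure, reporter mRNA quantified by RT-PCR, fluorescent labelling, HpaI digestion and capillary electrophoresis; bidirectional fit versus DMSO.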

[7] = ATG_MRE_CIS: Attagene CIS-FACTORIAL HepG2 Assay for human Metal Responsive Element (MRE) (AID 2282954); details: HepG2 MRE cis-reporter transcription, Attagene multiplex; actives raise or lower the signal
Summary of the method: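 Multiplexed cis-reporter assay in human HepG2 liver cells, 24 h incubation with test chemical. Reporter transcripts measured by RT-PCR and capillary electrophoresis; values from bidirectional curve fitting versus DMSO.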

[8] = ATG_PBREM_CIS: Attagene CIS-FACTORIAL HepG2 Assay for human Phenobarbital-responsive Enhancer Module (PBREM) (AID 2282955); details: HepG2 PBREM cis-reporter, Attagene multiplexed transcription; actives raise or lower the signal
Summary of the method: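 HepG2 cells transiently transfected with multiple cis-regulated reporter units measure endogenous transcription factor activity; 24 h compound exposure. Reporter mRNA quantified by RT-PCR, fluorescent labelling, HpaI digestion and capillary electrophoresis; bidirectional fit versus DMSO.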

[9] = ATG_PXRE_CIS: Attagene CIS-FACTORIAL HepG2 Assay for human Pregnane X Receptor Element (PXRE) (AID 2282957); details: HepG2 Attagene CIS-FACTORIAL PXRE reporter, mRNA; actives raise or lower the signal
Summary of the method: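 Using HepG2 transfected with multiple reporter transcription units, endogenous factor-driven transcription was scored as reporter mRNA after 24 h exposure.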

[10] = ATG_PPRE_CIS: Attagene CIS-FACTORIAL HepG2 Assay for human Peroxisome Proliferator-activated Response Element (PPRE) (AID 2282958); details: HepG2 PPRE cis-element reporter, Attagene transcription factor profiling; actives raise or lower the signal
Summary of the method: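 HepG2 cells are transiently transfected with multiplexed cis-promoter reporter units to report endogenous PPAR activity. After 24 h dosing, reporter mRNA is read by RT-PCR and capillary electrophoresis. Fitting is bidirectional against DMSO.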

[11] = ATG_RORE_CIS: Attagene CIS-FACTORIAL HepG2 Assay for human RAR-related Orphan Receptor Element (RORE) (AID 2282959); details: HepG2 Attagene cis-factorial RORE reporter, mRNA; actives raise or lower the signal
Summary of the method: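 HepG2 cells carrying transiently transfected cis-regulated reporter units; RORE-driven reporter mRNA quantified 24 h post-dosing by RT-PCR, 6-FAM primer extension, HpaI digestion and capillary electrophoresis. Bidirectional fit versus DMSO.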

[12] = ATG_Sox_CIS: Attagene CIS-FACTORIAL HepG2 Assay for human SRY-box transcription factor (SOX) (AID 2282960); details: HepG2 Attagene cis-factorial SOX reporter, mRNA; actives raise or lower the signal
Summary of the method: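 HepG2 cells transiently transfected with multiple cis-regulated reporter units, then dosed for 24 h. Reporter mRNA quantified by RT-PCR, fluorescent labelling, HpaI digestion and capillary electrophoresis; bidirectional fit versus DMSO.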

[13] = ATG_SREBP_CIS: Attagene CIS-FACTORIAL HepG2 Assay for human Sterol Regulatory Element Binding (SREBP) (AID 2282962); details: HepG2 Attagene cis-factorial SREBP reporter, mRNA; actives raise or lower the signal
Summary of the method: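 In this cis-format assay, HepG2 liver cells express reporters controlled by promoter elements responsive to native transcription factors. Exposure lasts 24 h; reporter mRNA fluorescence from capillary electrophoresis gives the signal, fitted bidirectionally against DMSO.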

[14] = target: Signal transducer and activator of transcription 3 (Homo sapiens) (UniProt P40763); test: ATG_STAT3_CIS: Attagene CIS-FACTORIAL HepG2 Assay for human Signal Transducer and Activator of Transcription 3 (STAT3) (AID 2282963); details: HepG2, Attagene cis-factorial STAT3 reporter transcription; actives raise or lower the signal
Sequence of Signal transducer and activator of transcription 3 (Homo sapiens) (P40763 whole entry, looked up): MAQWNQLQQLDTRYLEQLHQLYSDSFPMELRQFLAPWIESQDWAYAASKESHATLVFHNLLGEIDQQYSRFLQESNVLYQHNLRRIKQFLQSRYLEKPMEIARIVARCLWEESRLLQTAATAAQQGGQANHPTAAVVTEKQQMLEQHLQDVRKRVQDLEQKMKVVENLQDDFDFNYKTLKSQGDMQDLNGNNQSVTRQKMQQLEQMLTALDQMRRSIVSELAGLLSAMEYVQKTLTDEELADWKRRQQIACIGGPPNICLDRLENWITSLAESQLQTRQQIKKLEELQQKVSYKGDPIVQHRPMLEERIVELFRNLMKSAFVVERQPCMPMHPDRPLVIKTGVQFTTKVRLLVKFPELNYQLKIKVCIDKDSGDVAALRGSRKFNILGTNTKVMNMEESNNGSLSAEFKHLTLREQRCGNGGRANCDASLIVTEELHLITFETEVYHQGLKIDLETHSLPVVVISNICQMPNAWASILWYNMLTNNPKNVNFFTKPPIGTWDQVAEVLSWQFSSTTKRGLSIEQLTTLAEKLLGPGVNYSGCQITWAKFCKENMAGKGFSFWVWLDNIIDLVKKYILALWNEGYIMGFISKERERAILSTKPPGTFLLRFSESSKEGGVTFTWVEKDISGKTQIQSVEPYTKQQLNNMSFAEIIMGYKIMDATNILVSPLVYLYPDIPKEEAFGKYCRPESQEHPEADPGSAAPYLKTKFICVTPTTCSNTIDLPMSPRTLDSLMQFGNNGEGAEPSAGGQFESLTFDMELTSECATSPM
Summary of the method: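 Cis-factorial format: endogenous transcription factors in HepG2 drive transfected reporter units. After 24 h treatment, reporter RNA was reverse-transcribed, amplified, FAM-labelled and HpaI-digested before CE analysis; activity scored in both directions against DMSO.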

[15] = ATG_TA_CIS: Attagene CIS-FACTORIAL HepG2 Assay for human TA Basal Promoter (AID 2282964); details: HepG2 Attagene CIS-factorial TA basal promoter reporter; actives raise or lower the signal
Summary of the method: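 HepG2 cells transiently transfected with multiplexed cis-promoter reporter units, dosed 24 h. Reporter mRNA measured by RT-PCR, 6-FAM labelling, HpaI digestion and capillary electrophoresis; bidirectional fit versus DMSO baseline, serving as background control.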

[16] = ATG_TCF_b_cat_CIS: Attagene CIS-FACTORIAL HepG2 Assay for human T-Cell-Factor with beta-catenin (TCF/b-cat) (AID 2282965); details: HepG2 TCF/beta-catenin cis-reporter transcription, actives raise or lower the signal
Summary of the method: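 Endogenous TCF/LEF activity read as reporter transcript level via RT-PCR and capillary electrophoresis fluorescence in transfected HepG2, 24 h exposure; gain or loss of signal fitted against DMSO controls.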

[17] = ATG_TAL_CIS: Attagene CIS-FACTORIAL HepG2 Assay for human TAL Basal Promoter (AID 2282966); details: HepG2 Attagene cis-factorial TAL promoter reporter; actives raise or lower the signal;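 also: background control endpoint measuring basal TAL promoter reporter mRNA not a specific factor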
Summary of the method: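 After 24 hours of chemical exposure, transfected HepG2 cells yielded RNA that was converted to 6-FAM-labelled, HpaI-digested reporter fragments for capillary electrophoresis. Values derive from bidirectional fitting against DMSO controls.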

[18] = ATG_TGFb_CIS: Attagene CIS-FACTORIAL HepG2 Assay for human Transforming Growth Factor (TGF) (AID 2282967); details: HepG2 Attagene CIS TGFb reporter, mRNA transcription; actives raise or lower the signal
Summary of the method: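 HepG2 cells transiently transfected with cis-promoter-driven multiplexed reporter units; 24 h compound exposure. Reporter mRNA measured by RT-PCR, 6-FAM labeling, HpaI digestion and capillary electrophoresis; bidirectional fit versus DMSO baseline.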

[19] = target: Paired box protein Pax-6 (Homo sapiens) (UniProt P26367); test: ATG_Pax6_CIS: Attagene CIS-FACTORIAL HepG2 Assay for human Paired Box 6 (PAX6) (AID 2282956); details: HepG2 CIS-FACTORIAL PAX6 reporter transcription, RNA readout; actives raise or lower the signal
Sequence of Paired box protein Pax-6 (Homo sapiens) (P26367 whole entry, looked up): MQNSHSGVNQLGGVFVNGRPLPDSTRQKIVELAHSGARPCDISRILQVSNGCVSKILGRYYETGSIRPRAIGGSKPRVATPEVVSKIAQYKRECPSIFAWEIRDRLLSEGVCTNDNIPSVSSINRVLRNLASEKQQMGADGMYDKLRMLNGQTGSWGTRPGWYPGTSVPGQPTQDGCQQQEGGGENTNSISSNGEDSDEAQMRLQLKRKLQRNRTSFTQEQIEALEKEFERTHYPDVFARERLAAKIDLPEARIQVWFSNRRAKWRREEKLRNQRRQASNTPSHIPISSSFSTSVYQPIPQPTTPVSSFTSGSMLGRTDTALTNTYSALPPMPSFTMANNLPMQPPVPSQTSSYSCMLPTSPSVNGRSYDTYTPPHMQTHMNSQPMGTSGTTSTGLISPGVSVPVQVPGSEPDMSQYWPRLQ
Summary of the method: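 DMSO-referenced bidirectional fits of reporter mRNA fluorescence; HepG2 with transient cis-promoter MRTUs, 24 h post-dose, RT-PCR plus capillary electrophoresis detection.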

[20] = target: Transcription factor Sp1 (Homo sapiens) (UniProt P08047); test: ATG_Sp1_CIS: Attagene CIS-FACTORIAL HepG2 Assay for human Specificity Protein 1 (Sp1) (AID 2282961); details: HepG2 Sp1 cis-reporter transcription, actives raise or lower the signal
Sequence of Transcription factor Sp1 (Homo sapiens) (P08047 whole entry, looked up): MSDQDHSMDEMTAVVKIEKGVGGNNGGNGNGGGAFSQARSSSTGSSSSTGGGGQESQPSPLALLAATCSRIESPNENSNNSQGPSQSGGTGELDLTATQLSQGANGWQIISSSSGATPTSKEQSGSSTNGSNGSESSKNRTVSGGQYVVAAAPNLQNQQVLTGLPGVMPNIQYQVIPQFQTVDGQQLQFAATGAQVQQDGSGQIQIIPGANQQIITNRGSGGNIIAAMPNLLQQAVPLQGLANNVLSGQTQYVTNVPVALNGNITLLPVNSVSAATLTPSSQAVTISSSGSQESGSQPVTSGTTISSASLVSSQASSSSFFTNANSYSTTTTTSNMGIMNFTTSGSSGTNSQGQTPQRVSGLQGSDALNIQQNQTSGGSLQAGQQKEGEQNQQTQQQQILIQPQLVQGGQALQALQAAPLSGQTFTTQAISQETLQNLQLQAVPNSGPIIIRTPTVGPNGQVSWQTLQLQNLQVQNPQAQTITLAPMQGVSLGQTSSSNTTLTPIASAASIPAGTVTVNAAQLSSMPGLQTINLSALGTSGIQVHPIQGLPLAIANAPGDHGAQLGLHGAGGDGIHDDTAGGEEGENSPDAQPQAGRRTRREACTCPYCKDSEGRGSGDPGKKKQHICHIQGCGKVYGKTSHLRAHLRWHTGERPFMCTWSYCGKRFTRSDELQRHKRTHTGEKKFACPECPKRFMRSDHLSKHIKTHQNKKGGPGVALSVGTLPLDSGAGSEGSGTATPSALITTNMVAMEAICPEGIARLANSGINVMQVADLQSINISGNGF
Summary of the method: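 HepG2 cells transiently transfected with multiplexed cis-regulated reporter constructs, chemical exposure 24 h. Reporter mRNA quantified by RT-PCR with capillary electrophoresis; bidirectional fit relative to DMSO.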

Measured: AC50

NC(=O)CCl
active: [9] 27.2 µM
not listed: [19] | [20]
inactive: all other assays above

Cc1cc(SCc2sc(-c3ccc(C(F)(F)F)c(F)c3)nc2C)ccc1OCC(=O)O
inactive: [2] | [3] | [5] | [8] | [12] | [13] | [14] | [18]
active: [1] 42.8 µM | [4] 17.2 µM | [6] 50.9 µM | [7] 24.5 µM | [19] 33.4 µM | [9] 1.32 µM | [11] 8.36 µM | [15] 23 µM | [16] 24.8 µM | [17] 15.5 µM

CC1(C)COP(Oc2ccccc2)OC1
not listed: [10] | [18]
inactive: all other assays above

COc1ccccc1N
active: [9] 59.1 µM
inactive: [1] | [2] | [3] | [4] | [5] | [6] | [7] | [19] | [9] | [11] | [12] | [20] | [13] | [14] | [15] | [16] | [18]

COCC(=O)N(c1c(C)cccc1C)[C@H](C)C(=O)OC
active: [9] 27.7 µM
not listed: [15] | [19]
inactive: all other assays above

O=[N+]([O-])c1ccccc1O
active: [9] 26.7 µM
inactive: [1] | [2] | [3] | [4] | [5] | [6] | [7] | [8] | [9] | [11] | [12] | [20] | [13] | [14] | [15] | [16] | [18]

CCOC(=O)OC1=C(c2cc(C)ccc2C)C(=O)NC12CCC(OC)CC2 (stereo not drawn)
not listed: [10] | [16] | [17] | [19] | [20]
inactive: all other assays above
